This is an account of results in PubChem BioAssay AID2733 (National Center for Advancing Translational Sciences (NCATS), 2010).

Records with an inconclusive call do not appear. Activity calls are given as the source filed them. Calls follow the shape of the dose curve; as a rule, active = well fitted inhibition curve with a large enough effect; inconclusive = small, poorly fitted or top-dose-only effect; inactive = flat fitted curve, though single readings scatter.

The nature of the test: High Content Assay for Compounds that inhibit the Assembly of the Perinucleolar Compartment: PC3M Cytotoxicity. As to conditions: PC3M cells, ATPLite luminescence viability, 24 h; series mostly up to 46.1 µM. Put shortly: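 PC3M-GFP cells (2000/well) adhered 4 h, then given 23 nl of compound stock in duplicate. After 24 h at 37 C, ATP measured by ATPLite luminescence; camptothecin positive control, DMSO negative.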
(In general: ATP-based viability assays read luminescence as a measure of living cells.)
Consider `Cc1ccccc1C(=O)NNC(=S)Nc1cccc(C(F)(F)F)c1`, for which the Potency result is “inactive”.

Turning to `CCCSc1cc(N2CCN(C)CC2)nc(-c2ccc(OC)cc2)n1`, the Potency entry was “inactive”.

Turning to `Cc1cccc(NC2=C/C(=N/S(=O)(=O)c3cccs3)c3ccccc3C2=O)c1`, the Potency was 15.8 µM (active).

For the compound `O=C(Nc1cccnc1)c1cccs1`, the Potency result was “inactive”.

As to `Cc1c(NC(=O)COC(=O)c2cc(-c3ccc(-c4ccccc4)cc3)nc3ccccc23)c(=O)n(-c2ccccc2)n1C`, the Potency is 5.01 µM (active).

With `O=C(NCc1ccco1)C1CCN(Cc2ccc(F)cc2)CC1`, the Potency result was “inactive”.

With `O=C1C(=O)c2ccc(-c3ccccc3)cc2-c2ccccc21`, the Potency is 15.8 µM (active).

`Cc1ccc(NC2=C/C(=N/S(=O)(=O)c3cccs3)c3ccccc3C2=O)cc1`: the Potency is 14.1 µM (active).

Take `CC(=O)Nc1cccc(Oc2ncnc3scc(-c4ccc(C)cc4)c23)c1`: the Potency entry was “inactive”.

In the case of `Nc1cccc(-c2nc3ccc(N)cc3s2)c1`, the Potency is 25.1 µM (active).

For the compound `O=C(N/N=C/c1cc(Cl)ccc1O)C(=O)Nc1ccccc1OC(F)(F)C(F)F`, the Potency was 14.1 µM (active).

Regarding `C=CCN=c1scc(-c2ccccc2)n1/N=C/c1ccccn1`, the Potency is 14.1 µM (active).

For `C/C(N)=C(/C#N)C(=O)COC(=O)c1cc(C)n(-c2ccc(F)cc2)c1C`, the Potency is 12.6 µM (active).

For the compound `CSc1nc(-c2ccc(C)cc2)nc(C(Cl)Cl)n1`, the Potency is 31.6 µM (active).

As to `COC(=O)c1ccc(CSc2ccccc2C)o1`, the Potency result is “inactive”.

On to `COc1ccccc1NC1=C(N2CCCCC2)C(=O)c2ccccc2C1=O`, for which the Potency was 7.94 µM (active).

Take `O=[N+]([O-])c1cc(/C=N/Nc2nc3ccccc3[nH]2)c(O)cc1O`: the Potency is 7.94 µM (active).
